High-throughput results deposited in PubChem BioAssay by several laboratories.
In the library only some 2.6% were active in any assay of this set; here they are far more common.
Platelet DG rel = inhibitors of platelet dense granule secretion, primary screen, cell-based, MLPCN, human platelets | human platelet-rich plasma, SFLLRN dense granule ATP release, luminescence | AID 1663, 2009 | 0.22% of 300,000 active | inhibition, %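 (compounds screened at 7.5 µM in platelet-rich plasma)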;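 active = mean replicate score, as percent of positive control, at or above 50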
Rce1 inhib = yeast Rce1p protease inhibitors, primary screen, biochemical, fluorescence, cell-free homogeneous; yeast membranes, quenched prenylated peptide cleavage fluorescence; calls only; 0.27% of 290,000 active; AID 2563, 2010;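 active = fall in fluorescence gain of 50% or more versus controls, with final raw signal at or below 3038400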;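 also: plate controls were neutral control wells for no effect and wells lacking membranes for full effect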
Granule exo inh = LAMP-1 surface exposure blockers, TALL-104 cells – cell-based, flow cytometry, MLPCN library, primary screen | TALL-104 LAMP-1 surface exposure; cells stimulated with thapsigargin and PMA | inhibition, % at 10 µM | 0.66% of 360,000 active | AID 651702, 2012;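 active = inhibition above about 55%, limit read from the data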
ABHD5 PLIN5 PPI = ABHD5-PLIN5 interaction inhibitors, primary screen, cell lysate, split luciferase complementation, luminescence | Split G. princeps luciferase complementation, 4 h | inhibition, % at 4 µM | 0.78% of 360,000 active;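 active = inhibition above the mean inhibition across every tested compound plus 3 SD, cut at about 22% in these data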;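 also: 0% = DMSO only wells and the 100% control is not disclosed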
M18AAP inhibitor = PfM18AAP inhibitors, malaria aminopeptidase, primary screen, biochemical, QFRET, recombinant enzyme; 1.2% of 290,000 active; M18 aspartyl aminopeptidase (Plasmodium falciparum 3D7); H-Glu-NHMec fluorogenic cleavage; AID 1822, 2009; inhibition, % at 7.35 µM;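 active = inhibition above the campaign mean inhibition over all tested compounds plus 3 SD, cut at about 28% in these data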;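 also: 0% = plate median of test compound wells and 100% = 2 mM ZnCl2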
ABHD5-PLIN5 conf = ABHD5-PLIN5 interaction inhibitors, confirmation, biochemical, luminescence; shares compounds with ABHD5 PLIN5 PPI; inhibition, % at 4 µM; 67% of 2,200 active; in the data active = inhibition above about 23%;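 also: 0% = DMSO vehicle wells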
HNF4 counter = HNF4 dimerization inhibitors, counter-screen for ABHD5-PLIN5 interaction inhibitor project, biochemical, split-luciferase complementation, luminescence; shares compounds with ABHD5 PLIN5 PPI; inhibition, % at 4 µM; 77% of 2,200 active; AID 651674, 2012;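 active = mean inhibition across replicate wells exceeding the computed hit threshold, cut at about 13% in these data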;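 also: light from luciferase halves that rejoin when HNF4 fusion proteins dimerize; 0% = DMSO only wells and the 100% control is not given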
Target sequence (P41235 whole entry, looked up, the tested form may be a part): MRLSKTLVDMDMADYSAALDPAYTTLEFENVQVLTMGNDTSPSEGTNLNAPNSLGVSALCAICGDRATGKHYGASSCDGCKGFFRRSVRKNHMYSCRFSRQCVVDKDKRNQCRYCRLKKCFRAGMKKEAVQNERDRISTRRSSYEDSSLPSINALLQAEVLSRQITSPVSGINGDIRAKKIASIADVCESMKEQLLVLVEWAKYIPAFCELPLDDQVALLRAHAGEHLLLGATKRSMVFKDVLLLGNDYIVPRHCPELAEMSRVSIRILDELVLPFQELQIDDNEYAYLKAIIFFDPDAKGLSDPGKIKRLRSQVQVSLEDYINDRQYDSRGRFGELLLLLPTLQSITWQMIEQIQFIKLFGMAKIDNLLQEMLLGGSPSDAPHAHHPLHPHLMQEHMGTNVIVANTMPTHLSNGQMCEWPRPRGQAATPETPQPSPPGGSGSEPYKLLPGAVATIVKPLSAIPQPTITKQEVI
An asterisk follows results filed as active; i = inactive; ? = inconclusive; nt = not tested or not shown.

SMILES	Platelet DG rel	Rce1 inhib	Granule exo inh	ABHD5 PLIN5 PPI	M18AAP inhibitor	ABHD5-PLIN5 conf	HNF4 counter
CC(C)c1nnc(NC(=O)CCS(=O)(=O)c2nc(-c3cccs3)cc(C(F)(F)F)n2)s1	-0.8	i	23.7	37.0*	-5.8	76.2*	88.8*
CC(Sc1nnc(CC(C)c2ccccc2)n1N)C(N)=O (stereo not given)	4.8	i	-7.5	-4.4	-0.1	nt	nt
CCOc1ccc(NS(=O)(=O)c2ccc(C(=O)N(C)CCc3ccc(OC)c(OC)c3)cc2)cc1	-7.7	i	-1.9	-2.1	5.0	nt	nt
O=C(CCNC(=O)c1ccc([N+](=O)[O-])cc1)Nc1cccc(S(=O)(=O)N2CCCCC2)c1	-12.6	i	?	1.2	4.9	nt	nt
COCCCNC(=O)/C(C#N)=C/c1cccc(NC(=O)c2ccccc2Cl)c1	-4.6	i	8.1	12.5	4.7	nt	nt
O=S(=O)(/N=S1/CC=CCN1S(=O)(=O)c1ccccc1)c1ccccc1 (stereo not given)	0.8	i	-2.6	71.5*	17.0	60.0*	101.3*
CCOc1ccc(S(=O)(=O)NCCC(=O)Nc2ncccc2C)cc1	14.6	i	-1.9	-3.6	2.6	nt	nt
CCOC(=O)C(C(=O)OCC)C(Nc1ccc(Br)cc1)c1ccccc1 (stereo not given)	0.3	i	5.8	25.9*	3.1	10.7	52.2*
CCOc1ccc(C(=O)Nc2sc3c(c2C(=O)OC)CC(C)(C)NC3(C)C)cc1	4.8	i	21.1	2.8	-2.7	nt	nt
CCOC(=O)N1C/C(=C\c2ccccc2)C(=O)/C(=C/c2ccccc2)C1	-3.8	i	-3.0	68.6*	14.2	103.0*	107.6*
CC[C@@H](C)[C@@H]1CN([C@@H](C)CN2CCC[C@H]2CN2C(N)=NC[C@H]2CC(C)C)C(=N)N1CCCC1CCCC1	nt	nt	0.7	-1.0	nt	nt	nt
CC1=CC(C)(C)Nc2ccc(OC(=O)CN3C(=O)c4cccc5cccc(c45)C3=O)cc21	13.7	i	-2.3	31.5*	18.1	70.9*	8.1
O=c1[nH]c2ccccc2cc1-c1nnn(-c2ccccc2)n1	1.1	i	9.1	3.1	nt	nt	nt
CC(NC(=O)COC(=O)C1CC1C)c1ccccc1 (stereo not given)	nt	nt	12.6	-3.6	nt	nt	nt
O=C(CSc1nc2ccccc2o1)N/N=C/c1ccccc1	-4.4	i	1.0	-3.4	15.2	nt	nt
Cc1nnc(SCC(=O)Nc2ncc(S(=O)(=O)c3ccc([N+](=O)[O-])cc3)s2)s1	8.3	i	1.9	3.9	-4.3	nt	nt
CN1C(=S)N(c2cccnc2)C(=O)/C1=C\c1ccc(N(C)C)cc1	2.3	i	0.3	1.7	7.7	nt	nt
Cc1ccc2nc3cc([N+](=O)[O-])cc([N+](=O)[O-])c3cc2c1	nt	nt	63.4*	39.1*	3.0	88.5*	46.9*
CCc1nc2sc3ccccc3c(=O)c2c(=O)n1Cc1ccco1	1.1	i	-0.3	23.6*	-12.3	35.8*	49.7*
CCOc1ccc(S(=O)(=O)NCc2ccco2)c2ccccc12	-2.8	i	6.4	26.2*	2.6	7.8	6.9
CCSC1=NC(C)(C)C=C(/C=C/c2ccc(Cl)cc2Cl)N1	-1.0	i	36.6	26.2*	3.2	32.2*	33.3*
Cn1c2ccc(F)cc2c2ncn(Cc3ccccn3)c(=O)c21	nt	i	-1.3	-2.9	-0.4	nt	nt
O=c1c2ccccc2nc2ccc(NCc3ccco3)nn12	-2.2	i	-2.6	31.4*	24.6	72.4*	79.9*
CC(C)c1nnc(NC(=O)CCS(=O)(=O)Cc2ccccc2)s1	-19.7	i	1.2	-9.7	1.2	nt	nt
CCCCCCCCCCCCCCCCn1cc[n+](C)c1	-2.5	i	18.4	32.1*	1.1	7.0	11.4
SMILES	Platelet DG rel	Rce1 inhib	Granule exo inh	ABHD5 PLIN5 PPI	M18AAP inhibitor	ABHD5-PLIN5 conf	HNF4 counter
COC(=O)/C=C/S(=O)(=O)c1ccc(NC(C)=O)cc1	-3.5	i	16.2	76.2*	-94.2	86.5*	107.0*
Cc1ccc(NC(=S)Nc2cccc3cnccc23)cc1	-1.9	i	-0.4	-24.8	20.8	nt	nt
CCNC(=O)COc1ccc(/C=C2\COc3ccccc3C2=O)cc1OC	-3.6	nt	-3.1	55.6*	-4.5	81.5*	81.1*
N#Cc1ccc(C(=O)NNC(=O)c2cccc(S(=O)(=O)N3CCOCC3)c2)cc1	nt	nt	4.9	1.8	nt	nt	nt
O=C1C(=Cc2cccc(F)c2)Cc2ccccc21	nt	nt	-8.3	24.2*	nt	27.7*	23.1*
COc1ccc([C@H]2CC(=O)C=C(c3ccc4ncccc4c3)C2)cc1OC	nt	nt	-10.1	10.2	nt	nt	nt
O=[N+]([O-])c1ccc(N2CCc3ccccc3C2)cc1	-5.0	i	25.1	30.8*	5.2	59.9*	58.5*
CCN(CC)c1ccc([C@H]2[C@@H]3CCCC[C@]3(O)CCN2CC(=O)NCc2ccco2)cc1	5.4	i	-0.5	-0.9	22.9	nt	nt
O=C(N/N=C/c1ccccc1)C(=O)N/N=C/c1ccccc1	9.1	i	1.7	0.7	15.1	nt	nt
O=C(/C=C/Sc1ccccc1)c1ccc(Cl)cc1	1.1	i	0.0	38.2*	7.5	69.9*	46.6*
CCc1ccc(Oc2nnnn2-c2ccc(C(N)=O)cc2)cc1	11.7	i	0.3	1.6	-2.6	nt	nt
Cc1ccc(Nc2nc(Nc3ccc(C)cc3)nc(SC3=NCCS3)n2)cc1	0.5	i	6.9	-24.8	-8.1	nt	nt
CC1=CC(C)(C)Nc2ccc(OC(=O)CN3C(=O)c4ccccc4C3=O)cc21	-0.5	i	1.5	66.1*	7.2	85.6*	79.4*
O=C(CSc1cnc2ccccc2n1)c1ccc(F)cc1	7.4	i	-1.3	-15.6	12.2	nt	nt
Cc1ccc(S(=O)(=O)c2ccc([N+](=O)[O-])cn2)cc1	-6.2	i	13.9	48.5*	-320.4	74.6*	112.3*
Cc1cc(Cl)c2oc(C(=O)N3CCOCC3)c(C)c2c1	nt	nt	3.8	1.4	nt	nt	nt
Cc1ccc(-c2nc3c(c(=O)c4ccccc4n3C)c(=O)n2Cc2ccco2)cc1	-6.8	i	-4.0	37.2*	-3.0	18.8	13.4*
O=[N+]([O-])c1ccc(-[n+]2ccc3ccccc3c2)c([N+](=O)[O-])c1	4.8	i	2.7	29.5*	nt	61.8*	58.1*
CSc1nc2ccccc2cc1/C=C(\C#N)c1cccc(C)c1	12.2	i	4.1	48.6*	-1.4	-11.6	0.6
C#CCOCCOCCOCCNc1nc(N2CCN(C(=O)CCCCCCCCCCNC(=O)[C@H](CCC(=O)O)n3cc(CCCCCN)nn3)CC2)nc(N2CCN(C(=O)CCCCCCCCCCNC(=O)[C@@H]([C@H](C)O)n3cc(C)nn3)CC2)n1	nt	nt	-5.0	27.1*	nt	7.1	0.7
CCOC(=O)c1c(NC(=O)c2ccoc2C)sc(C(=O)N(C)C)c1C	1.5	i	-0.9	-3.5	-7.1	nt	nt
